# Assay results: PubChem BioAssay AID1239 (SRMLSC, 2008)
# The campaign covered roughly 190,000 compounds. About 3,100 (1.6%) were called active. This is one part of a sample in which actives are shown more often than they occur. Rule as the data show it: active = fold change above about 3.3; inconclusive = no clear call, values can overlap the other calls; inactive = below that.
# Assay: NF-kB upregulation, human neuronal cells – cell-based, HTS, primary screen (AID 1239)
# Settings: NF-kB reporter expression, at 12.5 µM, stronger effect = higher value
row,SMILES,fold change
1,COc1ccc(NS(=O)(=O)c2cc(NC(=O)C3CCCCC3)ccc2N2CCOCC2)cc1,0.72 (inactive)
2,S=c1[nH]nc(/C=C/c2ccccc2)o1,1.12 (inactive)
3,OCCC1CN(Cc2ccc3nsnc3c2)CCN1C1CCCC1 (stereo not drawn),5.55 (active)
4,O=C(NCCOc1ccccc1)c1ccccc1,4.39 (active)
5,Cc1ccc(C(=O)OCc2nc(N)nc(Nc3ccccc3C)n2)cc1,0.92 (inactive)
6,CCn1c(SCC(=O)N(C)C2CCS(=O)(=O)C2)nnc1-c1cccs1 (stereo not drawn),1.03 (inactive)
7,COc1ccc(CN2CN(C3CCCC3)CSC2=S)cc1,1.11 (inactive)
8,Cc1ccnc(N2CCCC(C(=O)Nc3cc(F)ccc3C)C2)n1 (stereo not drawn),1.14 (inactive)
9,CN(CCc1ccccn1)C(=O)CCC1CCCN(Cc2ccccc2OC(F)F)C1 (stereo not drawn),1.15 (inactive)
10,CCSc1ccccc1C(=O)Nc1ccc2c(c1)OCO2,1.88 (inactive)
11,O=C(O)/C=C/c1cn(Cc2ccccc2)nc1-c1cccs1,1.06 (inactive)
12,Cc1ccc(NC(=S)NC(=O)c2ccc(-c3ccccc3)cc2)c(C)c1,1.18 (inactive)
13,Cn1cc(-c2ccccc2)cc(C#N)c1=O,1.11 (inactive)
14,Cc1cc(C)c2nc(NC(=O)C3CCCO3)sc2c1 (stereo not drawn),6.22 (active)
15,C/[N+]([O-])=C\c1ccc([N+](=O)[O-])o1,0.83 (inactive)
16,CC(C)C(=O)Nc1ccc2c(c1)oc1ccccc12,4.71 (active)
17,COC(=O)c1ccc(NC(=O)c2ccco2)cc1,2.51 (inactive)
18,CCc1nnc(NS(=O)(=O)c2ccc(NC(=S)NC(=O)c3cccs3)cc2)s1,1.46 (inactive)
19,N/C(=N\OC(=O)c1ccc([N+](=O)[O-])cc1)c1ccccn1,5.12 (active)
20,CCOC(=O)N1CCN(C(=O)CSc2nc(C)nc3c2c(=O)n(C)c(=O)n3C)CC1,0.96 (inactive)
21,CC1CCN(S(=O)(=O)c2ccc3ncn(CC(=O)N(C)C4CCCCC4)c(=O)c3c2)CC1,0.79 (inactive)

row,SMILES,fold change
1,O=C(Nc1nc(-c2cccnc2)cs1)c1ccccc1F,1.73 (inactive)
2,CC(=O)Nc1cccc(C(=O)Nc2nc(C)cs2)c1,1.22 (inactive)
3,Cc1cc(C)c2nc(NC(=O)c3ccc4c(c3)OCO4)sc2c1,1.11 (inactive)
4,Cc1cccc(-c2noc(-c3ccc(F)cc3)n2)c1,8.41 (active)
5,COc1ccc(NC(C)=O)cc1NC(=O)CN1CCN(c2ccccn2)CC1,1.04 (inactive)
6,CCOC(=O)C1(Cc2cccc(OC)c2)CCN(Cc2csc(C(C)=O)c2)CC1,0.84 (inactive)
7,Cc1nc(-c2ccc(NC(=O)c3cccs3)cc2)cs1,5.59 (active)
8,COC(=O)C1=C(C)N(C)C(=O)NC1c1ccc([N+](=O)[O-])o1 (stereo not drawn),0.88 (inactive)
9,CC(=O)c1ccc(N2CCN(CC(=O)Nc3ccccc3N3CCOCC3)CC2)cc1,1 (inactive)
10,CN1CCN(C(c2cc3cc4c(cc3[nH]c2=O)OCCO4)c2nnnn2C2CCCC2)CC1 (stereo not drawn),1.27 (inactive)
11,CC(C)(C)C(=O)CN1C2=NCCN2c2ccccc21,1.09 (inactive)
12,O=C(Nc1ccn(Cc2ccc(F)cc2)n1)c1ccncc1,1.08 (inactive)
13,CN(NC(=O)c1ccccc1)c1nc2ccccc2nc1C(F)(F)F,1.32 (inactive)
14,COc1ccc(N2CCN(C(=O)/C(C#N)=C/c3ccccc3)CC2)cc1,0.72 (inactive)
15,COc1ccc(-c2csc(NC(=O)CCCc3cccs3)n2)cc1,0.87 (inactive)
16,COc1ccc(NC(=S)N2N=CCC2c2ccccc2)cc1 (stereo not drawn),3.93 (active)
17,CC(C)Cn1c(N)c(C(=O)COC(=O)CN2C(=O)C3CC=CCC3C2=O)c(=O)n(C)c1=O (stereo not drawn),0.78 (inactive)
18,CCCCOc1ccc(-c2nnc(-c3ccco3)o2)cc1,3.49 (active)
19,CN(C)c1nccc(NCc2ccccc2)c1C#N,1.55 (inactive)
20,Cc1nc2sc(C(=O)c3ccccc3)c(N)c2c2c1CCCC2,1.93 (inactive)
21,NS(=O)(=O)c1cccc(NC(=O)CN2CCCc3ccccc32)c1,0.95 (inactive)

row,SMILES,fold change
1,Cn1nnnc1SCC(=O)Nc1nc2ccccc2s1,1.74 (inactive)
2,CN1CCN(c2ccc(NC(=O)c3ccc4c(c3)OCCO4)cc2Cl)CC1,3.36 (active)
3,COc1ccccc1CC(=O)Nc1ccc(F)cc1F,1.07 (inactive)
4,COc1cccc(/C=C/c2ccc3ccccc3n2)c1OC(C)=O,3.13 (inactive)
5,O=C(Nc1cccc([N+](=O)[O-])c1)Nc1ccc(Cl)cn1,0.9 (inactive)
6,COc1ccc(C2CC(c3cccs3)=NN2c2ccccc2)cc1 (stereo not drawn),1.15 (inactive)
7,COc1ccc(C(=O)Nc2ccc(S(=O)(=O)NC(C)C)cc2)cc1,1.12 (inactive)
8,CCc1ccc2oc(-c3ccc(N)cc3)nc2c1,5.55 (active)
9,O=C(Cc1ccc([N+](=O)[O-])cc1)N/N=C/c1ccco1,1.05 (inactive)
10,Cc1nc(N2CCC(C)CC2)c2c(C)c(C(=O)Nc3cc(F)ccc3C)sc2n1,0.88 (inactive)
11,Clc1ccc(-c2csc(-c3ccncc3)n2)cc1,1.8 (inactive)
12,CCSc1nnc(NC(=O)Cc2ccccc2OC)s1,1.18 (inactive)
13,O=C(Nc1nc2ccccc2s1)c1ccc2c(c1)OCO2,7.05 (active)
14,Cc1cc(NC(=O)CSc2nc3ccccc3n2CC(C)C)no1,1.74 (inactive)
15,COc1cc(OC)c(C2=NOC(C(=O)Nc3c(C)n(C)n(-c4ccccc4)c3=O)C2)cc1Cl (stereo not drawn),0.97 (inactive)
16,NS(=O)(=O)c1ccc(Nc2nc(-c3ccccc3)cs2)cc1,1.18 (inactive)
17,CCN(CC(=O)NCCc1ccccc1)S(=O)(=O)c1ccccc1,1.36 (inactive)
18,Cn1c(=N)n(CC(O)c2cccs2)c2ccccc21 (stereo not drawn),1.08 (inactive)
19,COc1cccc(C(=O)Nc2ccc(N3CCCC3)cc2)c1,3.3 (active)
20,Cc1cc(NC(=O)CSCc2ccccc2C)no1,1.25 (inactive)
21,COc1ccc(-c2nn(-c3ccccc3)cc2CN2CCCO2)c(F)c1,1.16 (inactive)
